# ChEMBL document CHEMBL4513216, “Probing the Open Global Health Chemical Diversity Library for Multistage-Active Starting Points for Next-Generation Antimalarials” (ACS Infect Dis, 2020)
# The whole screen tested about 69,000 compounds, of which about 8,600 (12%) showed an effect of 50% or more. Shown is part of a subset that was picked to be rich in strong results.
# System: Plasmodium berghei
# Test: Screen against P. berghei liver stage (PbLuc), transformed with Luciferase, at 10uM
# Type: functional, HepG2
# Conditions: tested at 10 uM
row,Structure (SMILES),INHIBITION
1,Cc1noc(CS(=O)(=O)C(C)C(=O)N(C)c2ccccc2)n1 (centres undefined),50.8%
2,Cc1ccc(OCC2CCCN(C(=O)c3csc(CN(C)C)n3)C2)cc1 (centres undefined),31%
3,CN(C)CCN1C[C@@H]2CN(c3ccccc3)C[C@@H]2C1=O,53.9%
4,CN(Cc1ccco1)Cc1cnc2n1CCN(c1ncccn1)CC2,2.4%
5,CC(C)CN1CC[C@@H]2[C@@H]1CCN2C(=O)N(C)C,3.88%
6,Cc1cc(C)n(-c2ccc(C(C)NS(=O)(=O)CCCS(C)(=O)=O)cc2)n1 (centres undefined),47.4%
7,Cn1cc(-c2cc(C(F)(F)F)n(CCCN)n2)cn1,21.9%
8,COCCC1(CO)CCCN(C(=O)c2cc(Cl)ccc2F)C1 (centres undefined),-2.43%
9,CC(C)(C)CN(CCC#N)C(=O)c1cccc(CN2CCCC2)c1,-38.2%
10,Cn1cc(NC(=O)c2cccc(C(F)(F)F)c2)c(=O)n(C)c1=O,15%
11,CN1[C@H](Cn2cncn2)C[C@@H]2CN(Cc3ccsc3)CC[C@@H]21,54.8%
12,CC(C)c1cc(N2CC[C@H](F)C2)n2nccc2n1,65.7%
13,CCCN(CCc1ccccc1)c1ncnc2oc(C)nc12,25.4%
14,CN(C)c1ccnc(C2CCCN2)n1 (centres undefined),10.45%
15,O=C(NCCCc1ccccn1)c1cn(CCN2CCNCC2)nn1,-37.8%
16,CSCCC(Nc1nc(C)cc(C)n1)C(=O)NC1CC1 (centres undefined),-15.4%
17,COCc1cnc2n1CCN(C(=O)c1cc3ccccc3o1)C2C (centres undefined),62%
18,Cc1ccc(CN2CCC3(CCN(Cc4ccncc4)CC3)CC2)cc1,33%
19,NCc1ccnc(Oc2ccccc2)c1,-18.5%
20,CN(C)CC1CN(Cc2coc(-c3cccs3)n2)CCO1 (centres undefined),32.8%
21,O=C(NCc1ccccc1)[C@H]1C[C@H]2CN(S(=O)(=O)C3CC3)C[C@@H]1O2,31.8%
22,CS(=O)(=O)c1ccc(NCc2ccccc2)cn1,27.3%
23,Cc1cc2ncn(C[C@]3(O)CCCN4CCCC[C@@H]43)c2cc1C,49.4%
24,CN1CC(=O)N(c2cccc(F)c2)CC12CCN(Cc1cncn1C)C2 (centres undefined),-15.7%
25,Cc1cc(Cl)cc(C)c1CNC1CCN(CC(=O)N(C)C)CC1,56.1%
26,Cc1oc(C(=O)O)cc1S(=O)(=O)Nc1ccc(Cl)cc1F,-20.2%
27,Cc1csc(C(C#N)C(=O)Nc2ccccc2)n1 (centres undefined),8.08%
28,Cc1ccccc1N1CC2(CCN(Cc3nccn3C)C2)CC1=O (centres undefined),25.2%
29,C[C@H]1C[C@@H]2CCN(C(=O)c3cnccn3)C[C@H]2O1,7.31%
